Experimental data as given in the supplement of paper PMC7156485.
Where a name gives a salt, the structure may show the parent alone. ± gives the standard deviation of the averaged measurements.

System: HCC1569
Assay: cell number relative to DMSO (% of DMSO); higher = more cells (less growth inhibition / toxicity)
Conditions: concentration: 10 µM; 24 h
How it was run: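 H1.0 nuclear intensity or cell number is stated as percent of the plate control, based on the median of replicates, and HCC1569 values were smoothed for positional effects. These came from HCC1569 and TDF cells treated with compounds at 10 µM for 24 h at 37 °C in triplicate, then fixed in 3.7% formaldehyde and stained with a rabbit anti-H1.0 antibody, an AlexaFluor 647 secondary and DAPI.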
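Further: TDF denotes transformed human dermal fibroblasts of mesenchymal origin.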

Point of comparison: CCC1(c2ccc(N)cc2)CCC(=O)NC1=O (racemic) [DL-Aminoglutethimide], cell number 109. Against it:
- CC(C)Oc1cccnc1N(C)C1CCN(Cc2ccc(I)cc2)CC1 [RBI-257 maleate] — lower, 100
- COc1ccccc1N1CCNCC1.Cl [1-(2-Methoxyphenyl)piperazine hydrochloride] — lower, 105
- CC(=O)OCC1=C(C(=O)[O-])N2C(=O)C(NC(=O)CCCC(N)C(=O)[O-])C2SC1.[Zn+2] (stereo not given) [Cephalosporin C zinc salt] — lower, 101
- O=C1C=C2C=CC3CC2(O1)C1CCCCN31 (stereo not given) [Securinine] — lower, 87.8
- CC12C(=O)OC(=O)C1(C)C1CCC2O1 (stereo not given) [Cantharidin] — lower, 20.6 ± 2.2
- N#CC(C#N)=Cc1cc(O)c(O)c(O)c1 [Tyrphostin 25] — lower, 91.1
- NC(=NCCCC(N)C(=O)O)N[N+](=O)[O-] [NG-Nitro-L-arginine] — lower, 104
- Cc1ccc2c(c1)C1(CCN(CCc3nc(-c4ccccc4)oc3C)CC1)OC(=O)N2 — lower, 85.9
- CCc1c(C(=O)OC)ncc2[nH]c3cc(OC)c(OC)cc3c12 [Methyl 6,7-dimethoxy-4-ethyl-beta-carboline-3-carboxylate] — lower, 95.8
- Br.CC1NCCc2cc(O)c(O)cc21 (stereo not given) — lower, 100
- CC(C)(C)c1cc(C=C(C#N)C#N)cc(Br)c1O — lower, 99.2
- CCN1CC2(C)CCC(OC)C34C2C(OC(C)=O)C2(OCOC25CC(OC)C2CC3(O)C5C2OC)C14 (stereo not given) [Deltaline] — lower, 105
- C=C(C)C1Cc2c(ccc3c2OC2COc4cc(OC)c(OC)cc4C2C3=O)O1 (stereo not given) [Rotenone] — lower, 59.7 ± 1.6
- N[C@@](CF)(Cc1cnc[nH]1)C(=O)O [MK-453 hydrochloride] — lower, 101
- CCC(C(N)=O)N1CCCC1=O (stereo not given) [Levetiracetam] — lower, 102
- CCCN(CCC)C1CCc2c(F)ccc(O)c2C1.Cl (stereo not drawn) [S(-)-UH-301 hydrochloride] — lower, 102
- Cn1ncnc1COc1nn2c(-c3c(F)cccc3F)nnc2cc1C1CCC1 — lower, 102
- C=C1C(C)C2C(Cc3ccccc3)NC(=O)C23OC(=O)C=CC(O)CCCC(C)CC=CC3C1O (stereo not given) [Cytochalasin B] — lower, 95.1
- CC(=O)OC1CC2CCC3C(CCC4(C)C3CC([N+]3(C)CCCCC3)C4OC(C)=O)C2(C)CC1[N+]1(C)CCCCC1.[Br-].[Br-] (stereo not given) [Pancuronium.2Br] — lower, 100
- C=CCN1CCC23CCCCC2C1Cc1ccc(O)cc13.O=C(O)C(O)C(O)C(=O)O (stereo not given) [Levallorphan tartrate] — lower, 99.1
- Fc1cc(F)c2c(c1)C1C=CCC1C(c1cccnc1)N2 (stereo not given) — lower, 69.8
- CCC1(O)C(=O)OCc2c1cc1n(c2=O)Cc2cc3ccccc3nc2-1 [(S)-(+)-Camptothecin] — lower, 54.2
- Cl.Cl.NNCc1cccc(O)c1 [3-Hydroxybenzylhydrazine dihydrochloride] — lower, 46.1
- C=C1C2CC3(C1O)C1CC4C5(C)CCC(O)C4(C1N(CC)C5)C3CC2=O (stereo not given) [Songorine] — lower, 101
